The list is not random: actives were taken first. Their share in the collection is about 3.3%.
Autofluor counter – compound fluorescence in toxin protease inhibitor counterscreen | fluorescence intensity (concentration not given with the values) | 360,000 tested, 3.1% active | compound autofluorescence counterscreen, microsphere flow cytometry; stronger effect = higher value; in the data active = fluorescence intensity above about 16000; inconclusive = no clear call, values can overlap the other calls
Anthrax LF prot – anthrax lethal factor protease inhibition. P15917. multiplex microsphere protease cleavage assay, LF. inhibition, % at 10 µM. 360,000 tested, 0.12% active; note: plate controls were buffer without enzyme for full effect and enzyme alone for no effect
PriA SSB inh – K. pneumoniae PriA-SSBct interaction inhibition; AID 1272365; 430,000 tested, 0.6% active; AlphaScreen SSBct-PriA binding, biotinylated peptide; inhibition, % at 33 µM; in the data active = inhibition mostly above about 37%, no sharp cut-off; inactive = mostly below about 20%;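 note: plate controls were negative control peptide for no effect and reference peptide for full effect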
MazEF act – MazEF (E. coli) toxin RNase activation. FAM/BHQ RNA-DNA oligo cleavage fluorescence, 5 h. activation, % at 20 µM. 350,000 tested, 0.32% active; in the data active = activation above about 50%
BoNT-F LC inh – blocks Botulinum neurotoxin F light chain protease; Multiplex microsphere protease cleavage assay, flow cytometry; inhibition, % at 10 µM; 360,000 tested, 0.22% active; AID 588497; in the data active = inhibition above about 35%, passing the limit was not always enough; inconclusive = no clear call, values can overlap the other calls; note: plate controls were buffer without enzyme for full effect and enzyme alone for no effect
BoNT-A LC inh2 – inhibitors of Botulinum neurotoxin A light chain protease | multiplex microsphere protease substrate cleavage, flow cytometry | inhibition, % at 10 µM | 360,000 tested, 0.17% active; note: plate controls were buffer without enzyme for full effect and enzyme alone for no effect
An asterisk follows results filed as active; u = inconclusive; x = not tested or not shown. Cut-off read from the data, not from the text of the source, unless noted: active = inhibition above about 30%; inconclusive = no clear call, values can overlap the other calls; inactive = below that.

SMILES | Autofluor counter | Anthrax LF prot | PriA SSB inh | MazEF act | BoNT-F LC inh | BoNT-A LC inh2
CCOc1ccc(-c2c(=O)n(OCc3ccccc3Br)c3ccccc3[n+]2[O-])c(OCC)c1 | 4167 | -2 | -11 | 2 | -2 | 0
COc1ccc(C)cc1-n1nnnc1SCC(=O)N1CCC(C(=O)Nc2nccs2)CC1 | 23303* | -1 | 2 | -7 | -2 | u
Cc1ccnc(Nc2ccc(NCCNC(=O)c3ccc(Br)o3)nn2)c1 | x | x | 62* | x | x | x
COCCNC(=O)Cc1ccc(NC(=O)c2cncc(Br)c2)cc1 | x | x | -11 | x | x | x
CC[n+]1c(/C=C2\Sc3ccccc3N2C)ccc2cccc(C)c21 | 4252 | -31 | x | 106* | -60 | 62*
O=C(CCc1csc(NC(=O)c2ccc[nH]c2=O)n1)NCc1ccccc1Cl | x | x | -8 | x | x | x
CCn1nc(C)c(-c2oc3ccccc3c(=O)c2O)c1C | x | x | -5 | x | x | x
CCOC(=O)N1CCN(S(=O)(=O)c2ccc(C(=O)Nc3sc4c(c3C(=O)OC)CCN(C)C4)cc2)CC1 | 5246 | -2 | 5 | 295* | 10 | 1
CCCCC(CC)C1OCC(CN2CCCC2)O1 (configuration not stated) | 19353* | -3 | -10 | 8 | 11 | u
O=C(Nc1nc(-c2ccccc2)ns1)c1ccccc1 | x | x | -13 | x | x | x
Cc1ccc(C=Nn2c(-c3ccccn3)n[nH]c2=S)o1 | x | x | 72* | x | x | x
COc1ccc2c(c1)CC1(CN2C)C(=O)NC(=O)N(c2ccc(C)cc2)C1=O (configuration not stated) | 4274 | -3 | 4 | -2 | -6 | 1
Cc1ccc(-n2c3c(c(=O)[nH]c2=O)C(C(F)(F)F)(C(F)(F)F)NC(=O)N3)cc1 | 16132* | 1 | -4 | 2 | -1 | 1
CCN(CC)S(=O)(=O)c1cc(C(=O)Oc2cccc(-c3cnc4ccccc4n3)c2)ccc1OC | 2256 | -2 | -14 | -13 | -3 | 0
c1ccc(C2=Nn3c(nnc3-c3cccnc3)SC2)cc1 | 22262* | 1 | -17 | -4 | 7 | 4
O=C(c1ccc(=O)n(Cc2ccc(F)cc2)n1)N1CCCC1 | x | x | -3 | x | x | x
Cc1c[nH]c2cccc(OCC(CNC(C)(C)C)OC(=O)c3ccccc3)c12 (configuration not stated) | 3851 | -12 | 49* | 16 | -58 | 1
COC1CCN(c2ccc(C(=O)N3CCN(c4ccc(C(F)(F)F)cn4)CC3)cc2)C1 (configuration not stated) | x | x | -14 | x | x | x
CCC(=O)Nc1ccc(C(=O)N/N=C/c2ccccc2[N+](=O)[O-])cc1 | 23894* | -2 | x | 7 | -4 | -2
CC(CC1CC(C)(C)OC1=O)C(=O)Nc1nncs1 (configuration not stated) | 20331* | -4 | -5 | 1 | 11 | u
CCc1[nH]c2ccc(C(=O)O)cc2c1C | x | x | -10 | x | x | x
O=C(COC(=O)CCN1C(=O)/C(=C\C=C\c2ccccc2)SC1=S)Nc1ccc(Br)cc1 | 4781 | 27 | 1 | -6 | 14 | 41*
CC(=O)c1cc(C)ccc1OC(=O)c1ccncc1 | 3111 | -13 | -3 | 0 | u | 1
CC(C)CCNC(=O)C(c1ccco1)N(CCCO)C(=O)Cn1nnc(-c2ccc(F)cc2)n1 (configuration not stated) | 4491 | 2 | 7 | 8 | -2 | 0
CC(C)COC(=O)c1cc(-c2ccc(/C=N/n3cnnc3)o2)ccc1Cl | 22229* | -2 | x | 14 | 0 | 1
SMILES | Autofluor counter | Anthrax LF prot | PriA SSB inh | MazEF act | BoNT-F LC inh | BoNT-A LC inh2
O=C(Nc1sc2c(c1C(=O)NC1CC1)CCCCCC2)c1ccco1 | 8124 | -1 | -7 | -3 | 0 | 0
Fc1ccc(-c2c[nH]c(=S)n2Cc2ccccc2)cc1 | 4348 | -3 | 8 | -7 | -1 | -1
COC(=O)c1c(NC(=O)c2ccc(Br)s2)sc2c1CC(C)(C)NC2(C)C | x | x | -3 | x | x | x
O=C(Nc1c(C(=O)N2CCCC2)cnn1-c1ccccc1)c1cccc(F)c1 | 21118* | 2 | -10 | 3 | -4 | u
O=[N+]([O-])c1cccc(NC(=S)N2CCOCC2)c1 | 4222 | 0 | -15 | 10 | 2 | -1
C/C=C/c1ccc(OCC(O)CN2CCN(c3cccc(Cl)c3)CC2)c(OC)c1 (configuration not stated) | x | x | 36* | x | x | x
O=C(NC[C@H]1CCCN1c1nc2ccccc2o1)c1ccc(-n2cccc2)cc1 | x | x | 29* | x | x | x
Cc1ccc(OCC(O)Cn2c(=N)n(Cc3ccccc3)c3ccccc32)cc1 (configuration not stated) | 22794* | -3 | 13 | 24 | -3 | -1
O=C(Cc1c(F)cccc1Cl)N1CCC(Oc2nc3c(F)cc(F)cc3s2)CC1 | x | x | -2 | x | x | x
COc1ccc(NC(=O)Nc2cnc(N(C)C)nc2N(C)C)c(C)c1 | x | x | -15 | x | x | x
